Compound activity: PubChem BioAssay, several laboratories
Sampled rows, rich in hits. Any-hit rate of the full collection: about 1.1%.
CCHF vOTU inh-1: CCHFV vOTU protease inhibition. inhibition, % at 11.5 µM. hit rate 0.55% among 370,000. Pep-AMC fluorescence
PrPC TRFRET: inhibitors of human cell surface prion protein PrPC | P04156 | TR-FRET read-out | inhibition, % at 13.8 µM | hit rate 0.43% among 370,000 | AID 720596; in the data active means inhibition above about 24%
Y pestis TopoI: blocks Yersinia pestis topoisomerase I activity; hit rate 0.064% among 360,000; activity, % at 10 µM; AID 504884; Y. pestis Topo-I cleavage product accumulation, plate reader; in the data active means activity above about 50%, passing the limit was not always enough
Vc quorum ag: quorum light induction in luxS cqsA deficient V. cholerae | V. cholerae BH1578 lux reporter, luminescence, 6 h | activation, % at 18.7 µM | hit rate 0.16% among 350,000; in the data active means activation mostly above about 9.7%, no sharp cut-off
CCHF vOTU inh-2: CCHFV vOTU protease inhibition, confirmation | shares compounds with CCHF vOTU inh-1 | Recombinant CCHFV vOTU, Pep-AMC fluorescence | inhibition, % at 11.5 µM | hit rate 17% among 1,900 | AID 686976
PrPC confirm: confirmation of inhibitors of cell surface human prion protein; inhibition, % at 13.8 µM; AID 743200; cell surface PrPC level, TR-FRET; shares compounds with PrPC TRFRET; hit rate 65% among 1,500; in the data active means inhibition above about 25%
LD9 tox: kills or reduces viability of LD9 cells in PrPc counter-screen; shares compounds with PrPC TRFRET; LD9 cells cytotoxicity, luminescence viability; inhibition, % at 13.8 µM; hit rate 29% among 1,500; in the data active means inhibition above about 9.5%
Hits are given with their value; n = inactive; x = no result shown. Unless noted, no stated cut-off is given here; in the data, active means inhibition above about 30%; inactive means the rest.

SMILES	CCHF vOTU inh-1	PrPC TRFRET	Y pestis TopoI	Vc quorum ag	CCHF vOTU inh-2	PrPC confirm	LD9 tox
CN1Cc2ccccc2CC1CNCc1c(C(=O)N2CCCC2)nc2ccccn12 (stereo not drawn)	n	n	n	n	x	x	x
CC(C)CC(NC(=O)C(Cc1ccc(OCc2ccccc2)cc1)NC(=O)OC(C)(C)C)C(N)=O (stereo not drawn)	32	n	n	n	n	x	x
COc1ccc2cc(C#N)c(SCC(=O)N3CC(=O)Nc4ccccc43)nc2c1	x	x	n	n	x	x	x
O=S(=O)(Nc1ccc(O)c2ccccc12)c1ccc(F)cc1	80.7	n	n	n	n	x	x
COc1ccc(CCNc2ncnc3c2oc2ccccc23)cc1OC	n	27	n	n	x	27	20
O=C(CCNS(=O)(=O)c1ccc(OC(F)(F)F)cc1)N1CCCC1	n	n	n	n	x	x	x
Cc1cc(Br)cn2c(Cc3ccsc3)c(-c3ccco3)nc12	n	30	x	x	x	43	n
O=C(NCc1cccs1)C(=O)NCC(c1ccco1)N1CCN(c2ccccc2)CC1 (stereo not drawn)	31	n	n	n	n	x	x
CCc1cc2ccccc2nc1SCC(=O)Nc1cc(OC)c(OC)cc1C(=O)O	n	40	n	n	x	n	n
COc1ccccc1C=NN=C(NN=Cc1ccccc1OC)NN=Cc1ccccc1OC	69	n	n	n	n	x	x
CCN(CC)C(=O)CC[C@@H]1CC[C@]2(CCCN(C(=O)c3ccccc3)C2)O1	n	n	x	x	x	x	x
CN(c1ccccc1)S(=O)(=O)c1cccc(C(=O)Nc2nccs2)c1	n	26	n	x	x	n	n
Cc1cnc(NC(=O)c2cc(S(=O)(=O)N(C)C)ccc2N2CCCC2)s1	n	72	n	n	x	79	n
Cn1nc(C(C)(C)C)cc1NC(=O)C1(C)CCN1C(=O)CC(c1ccccc1)c1ccccc1 (stereo not drawn)	33	n	n	n	n	x	x
Cc1ccc2c(c1)CC1(CN2C)C(=O)NC(=O)N(c2ccccc2C)C1=O (stereo not drawn)	n	n	n	n	x	x	x
C=CCC[C@@H](Cc1ccc(F)cc1)C(=O)OC[C@H](Cc1c[nH]c2ccccc12)NC(=O)[C@@H](CC=C)CC(=O)N[C@@H](CO)Cc1ccccc1	n	n	n	n	x	x	x
CC(=O)O[C@H]1C(=O)[C@@]2(C)[C@H]([C@H](OC(=O)c3ccccc3)[C@]3(O)C[C@H](OC(=O)[C@H](O)[C@@H](NC(=O)c4ccccc4)c4ccccc4)C(C)=C1C3(C)C)[C@]1(OC(C)=O)CO[C@@H]1C[C@@H]2O	n	35	n	n	x	n	n
O=C1CN=C(c2ccccc2)c2cc([N+](=O)[O-])ccc2N1	n	n	n	n	x	x	x
CCOC(=O)Cc1nnc(Nc2cc(C)ccc2C)c2ccccc12	31	n	n	n	n	x	x
CC1CC(C)CC(C)C(O)C(C#N)=CC=CCC(C2CCCC2C(=O)O)OC(=O)CC(O)C(C)C1 (stereo not drawn)	n	87	n	n	x	98	51
Nc1ccc2nc(-c3ccc(-c4nc5ccc(N)cc5[nH]4)cc3)[nH]c2c1	36	26	x	x	n	25	n
O=C1C(=O)c2cccnc2-c2ncccc21	111	31	x	x	86	62	99
CC(C)c1ccc(CN2CCC2(C)C(=O)Nc2ccc3c(c2)OCO3)cc1 (stereo not drawn)	n	n	n	n	x	x	x
CSc1ncccc1C(=O)Nc1nc(C(C)(C)C)cs1	n	26.6	n	n	x	26.6	n
NC1=C(Cl)C(=O)c2ccc(S(N)(=O)=O)cc2C1=O	103	34	n	n	99	44	98
SMILES	CCHF vOTU inh-1	PrPC TRFRET	Y pestis TopoI	Vc quorum ag	CCHF vOTU inh-2	PrPC confirm	LD9 tox
COc1cccc2c1C(=O)C=C(C)C2=O	n	n	n	n	x	x	x
CCO[C@H]1OC(C(=O)Nc2ccccc2)=C[C@@H](c2ccc(C(F)(F)F)cc2)[C@@H]1CCCO	32	31	n	n	n	n	n
COC1=CC(=O)c2c(ccc3ncnc(N)c23)C1=O	110	61	n	n	108	84	98
NS(=O)(=O)c1ccc(CCNC(=O)COC(=O)c2cc([N+](=O)[O-])ccc2N2CCOCC2)cc1	n	n	n	n	x	x	x
O=C(O)c1cc(O)c2c(c1)[C@H]([C@H]1c3cc(C(=O)O)cc(O)c3C(=O)c3c(O[C@@H]4O[C@H](CO)[C@@H](O)[C@H](O)[C@H]4O)cccc31)c1cccc(OC3O[C@H](CO)[C@@H](O)[C@H](O)[C@H]3O)c1C2=O (stereo partly drawn)	118	91	n	n	107	n	n
COc1ccc(OC)c(NC(=O)C2=C(C)NC(=O)NC2c2cccs2)c1 (stereo not drawn)	n	n	n	n	x	x	x
O=C(N/N=C/c1ccccc1O)C(=O)N1CCCCCC1	n	n	n	n	x	x	x
Nc1ccc(C(=O)OCCCc2nc3ccccc3[nH]2)cc1	n	n	n	n	x	x	x
O=c1c2ccccc2nc(/C=C/c2ccccc2)n1-c1ccccc1O	n	n	n	n	x	x	x
Cc1ccc(OCC(=O)OC(C)C(=O)NC2CCCCC2C)cc1C (stereo not drawn)	n	n	n	n	x	x	x
O=C(N/N=C/c1ccc(O)cc1O)c1ccc(NC(=O)C2CCCCC2)cc1	n	34	n	n	x	37	n
COc1ccc(-c2csc(NC(=O)c3ccccc3NS(=O)(=O)c3ccc(F)c(F)c3)n2)cc1	37	32	n	n	n	44	38
Oc1ccc(NCc2cccc(OCc3ccc(F)cc3)c2)cc1	89	n	n	n	n	x	x
Cc1ccc(S(=O)(=O)N2CCOCC2)cc1C(=O)N1CC(C)CC(C)C1 (stereo not drawn)	n	n	n	n	x	x	x
Cc1ccc(C2CC(=O)Nc3c2ccc2ccccc32)cc1[N+](=O)[O-] (stereo not drawn)	n	n	n	n	x	x	x
COc1ccc(NC(=O)c2sc(=O)n(Cc3ccc(F)c(Cl)c3)c2C)cc1OC	31	30	n	n	n	n	n
CCOc1ccc(-n2nnnc2SCC(=O)Nc2ccc(NC(C)=O)cc2)cc1	n	n	n	n	x	x	x
O=Nc1c(O)ccc2cc(S(=O)(=O)O)ccc12	x	x	n	n	x	x	x
COc1cccc(/C=C2\SC(=O)N(CCC(=O)N3CCC(C(=O)O)CC3)C2=O)c1	n	n	n	n	x	x	x
COc1cc(N(C)C)ccc1C=c1c2ccccc2n2c1cc(-c1ccccc1)[n+]2C	34	31	n	n	n	48	68
COC(=O)/C(=C/Nc1ccc(O)cc1)[N+](=O)[O-]	93	n	n	n	n	x	x
C=CCOc1ccc(C2NC(=S)NC(C)=C2C(=O)c2ccccc2)cc1OC (stereo not drawn)	n	43	n	n	x	50	n
NS(=O)(=O)c1ccc(NC(=S)NC2CCCCC2)cc1	n	n	n	n	x	x	x
NS(=O)(=O)c1c(Sc2ccccc2C(=O)O)ccc2ccccc12	n	34	n	n	x	53	n
O=C1C(Cl)=C(Nc2ccc3cn[nH]c3c2)C(=O)c2ccccc21	87	71	n	n	80	n	98
CCN(C(=O)CSc1nnnn1-c1ccccc1)c1c(N)n(Cc2ccccc2)c(=O)[nH]c1=O	n	n	n	n	x	x	x
Cc1ccc(CSC(Nc2ccc(F)cc2)=C(C#N)C#N)cc1	n	33	n	n	x	36	25
CCOc1cc(N2CCOCC2)c(OCC)cc1NC(=O)CN1CCCC(C)C1 (stereo not drawn)	n	n	n	n	x	x	x
Cc1nc(N)sc1C(=O)N/N=C/c1c[nH]c2ccccc12	n	n	n	n	x	x	x
CCCNC(=S)NNC(=O)c1cc(-c2cccnc2)nc2ccccc12	n	n	n	n	x	x	x
